Where a name gives a salt, the structure may show the parent alone. In all, about 1,000 compounds were measured (“cFRET/donor change relative to DMSO, normalised to beta-lapachone positive control (supercomplex I-IV assembly)”: median about 0.18, lowest 2% from about -1 on). The sample as a whole holds a higher share of the lowest values than the screen did.
tested on: C2C12 (NDUFB8-AcGFP / COX8A-DsRed-Monomer FRET reporter); test: cFRET/donor change relative to DMSO, normalised to beta-lapachone positive control (supercomplex I-IV assembly) (fraction of beta-lapachone effect); higher = more respiratory supercomplex assembly; conditions: 40 µM; 24 h
Experimental: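 Cells were treated with 40 uM compound for 24 h and imaged on an IN Cell Analyzer 6000. Corrected FRET was divided by donor signal (cFRET/donor) and measured in two replicate experiments. The score is (mean cFRET/donor of compound - mean DMSO) / (mean beta-lapachone 40 uM - mean DMSO). Compounds flagged for prominent cell death, abnormal morphology or decreased cell number were excluded.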

Structure (SMILES) | cFRET/donor change
O=C1c2ccccc2C(=O)c2c(NCCc3ccc(O)cc3)ccc(NCCc3ccc(O)cc3)c21 | -1.29
CC1=C(C)C(=O)C(CCCCC#CCCCC#CCO)=C(C)C1=O | 0.121
CC(=O)NC[C@H]1CN(c2ccc(N3CCOCC3)c(F)c2)C(=O)O1 [Linezolid] | 0.372
COc1cc2ncnc(Nc3cccc(Cl)c3)c2cc1OC [Tyrphostin AG 1478] | 0.19
COC(=O)C(C)(N)Cc1ccc(O)cc1 (racemic) [alpha-Methyl-DL-tyrosine methyl ester hydrochloride] | 0.302
CCCCCCCCCCCCCCC[C@H](O)[C@H](N)CO (racemic) [DL-erythro-Dihydrosphingosine] | 0.48
COc1ccc2c(c1)CC[C@@H]1[C@@H]2CC[C@]2(C)[C@@H](NCCCCCCN3C(=O)CCC3=O)CC[C@@H]12 | 0.325
CC(C)NCC(O)c1ccc(O)c(O)c1 (single isomer, unassigned; (-)) [(-)-Isoproterenol hydrochloride] | 0.53
COc1ccc(-c2cc(=O)c3c(O)c(OC)c(OC)cc3o2)cc1O [Eupatorin] | 0.395
Cn1cnc([N+](=O)[O-])c1Sc1ncnc2[nH]cnc12 [Azathioprine] | 0.496
O=C1N=C(O)NC1(c1ccccc1)c1ccccc1 [Phenytoin sodium] | 0.149
NCCCS(=O)(=O)O [3-Amino-1-propanesulfonic acid sodium] | -2.05
O=C(Nc1cccnc1)N1CCC(Cc2cccc(Oc3ccc(C(F)(F)F)cn3)c2)CC1 [PF 3845 hydrate] | 0.494
CC(C)c1c(C(=O)Nc2ccccc2)c(-c2ccccc2)c(-c2ccc(F)cc2)n1CC[C@@H](O)C[C@@H](O)CC(=O)O [Atorvastatin calcium salt trihydrate] | -0.0539
O=C(O)COCCN1CCN(C(c2ccccc2)c2ccc(Cl)cc2)CC1 (centres undefined) [Cetirizine dihydrochloride] | 0.511
O=c1cc(-c2ccccc2)[nH]c2nc(Cl)ccc12 [7-Chloro-4-hydroxy-2-phenyl-1,8-naphthyridine] | -1.98
CCOC(=O)[C@H](CCc1ccccc1)N[C@@H](C)C(=O)N1[C@H](C(=O)O)C[C@H]2CCCC[C@@H]21 [Trandolapril] | -0.23
NC(=S)c1ccc[n+]([C@@H]2O[C@@H](COP(=O)([O-])OP(=O)(O)OC[C@H]3O[C@@H](n4cnc5c(N)ncnc54)C(OP(=O)(O)O)[C@H]3O)C(O)C2O)c1 (some centres undefined) [Thio-NADP sodium] | -0.317
Clc1ccc(N2CCN(Cc3cc4ccccn4n3)CC2)cc1 | 0.359
NC(=O)C1=CN(C2OC(COP(=O)(O)OP(=O)(O)OC[C@H]3O[C@@H](n4cnc5c(N)ncnc54)C(OP(=O)(O)O)[C@H]3O)C(O)C2O)C=CC1 (some centres undefined) [NADPH tetrasodium] | -0.198
C[C@@H](O)[C@H]1C(=O)N2C(C(=O)O)=C(SCCNC=N)C[C@H]12 [Imipenem monohydrate] | 0.461
O=c1c(-c2ccc(O)cc2)coc2cc(O)ccc12 [Daidzein] | 0.201
COc1cccc(OC)c1-c1cc(C(=O)NC2(C(=O)O)C3CC4CC(C3)CC2C4)nn1-c1ccc(C(=O)N(C)CCCN(C)C)cc1C(C)C (centres undefined) | 0.153

Structure (SMILES) | cFRET/donor change
CC(C(O)c1ccc(O)cc1)N1CCC(Cc2ccccc2)CC1 (centres undefined) [Ifenprodil tartrate] | 0.529
OC[C@H]1O[C@H]([S-])[C@H](O)[C@@H](O)[C@@H]1O.[Au+] [Aurothioglucose] | -0.0527
COCCOc1cc2nc[nH]c(=O)c2cc1OCCOC | 0.343
CCCC(CCC)C(=O)O[C@H]1C[C@H]2CC[C@@H](C1)[N+]2(C)C [Anisotropine methyl bromide] | 0.0542
Cc1cc2c(cc1Cl)N(C(=O)Nc1ccc(Oc3cccnc3C)nc1)CC2 | -1.37
CN(c1ccccc1CNc1nc(Nc2ccc3c(c2)CC(=O)N3)ncc1C(F)(F)F)S(C)(=O)=O | 0.036
Clc1ccc(C(c2ccccc2Cl)C(Cl)Cl)cc1 (stereo not drawn) [1-(2-Chlorophenyl)-1-(4-chlorophenyl)-2,2-dichloroethane] | 0.237
Cc1cc(C)c(/C=C2\C(=O)Nc3ccccc32)[nH]1 | -2.59
CC(NCCc1ccc(O)cc1)C(O)c1ccc(O)cc1 (centres undefined) [Ritodrine hydrochloride] | -0.0849
CN1[C@@H]2CC[C@H]1CC(OC(=O)c1c[nH]c3ccccc13)C2 (some centres undefined) [3-Tropanyl-indole-3-carboxylate hydrochloride] | 0.435
CC1(C2CCCC2)Cc2cc(OCC(=O)O)c(Cl)c(Cl)c2C1=O (centres undefined) | 0.0296
C[C@H](CCC(=O)NCCS(=O)(=O)O)[C@H]1CC[C@H]2[C@@H]3[C@H](O)C[C@@H]4C[C@H](O)CC[C@]4(C)[C@H]3C[C@H](O)[C@]12C [Sodium Taurocholate hydrate] | 0.0638
CN1CCc2cc(Cl)c(O)cc2[C@@H](c2ccccc2)C1 | 0.549
CC(C)(C=O)Cc1cc(C(C)(C)C)c(O)c(C(C)(C)C)c1 | 0.29
Cn1c(=O)c2[nH]c(-c3ccccc3)nc2n(C)c1=O [1,3-Dimethyl-8-phenylxanthine] | -1.5
OCCN1CCN(CCCN2c3ccccc3Sc3ccc(Cl)cc32)CC1 [Perphenazine] | 0.48
O=C1OC(=O)[C@H]2[C@@H]1[C@@H]1CC[C@H]2O1 [Norcantharidin] | 0.251
CCCCCCCCCCCCCCCCCCN(CCCCCCCCCCCCCCCCCC)CCCN(CCO)CCO [Avridine] | 0.401
O=c1n(CCCN2CCN(c3cccc(Cl)c3)CC2)nc2ccccn12 [Trazodone hydrochloride] | 0.586
CCCCC1(C2CCCC2)Cc2cc(OCC(=O)O)c(Cl)c(Cl)c2C1=O (stereo in doubt) [R(+)-Butylindazone] | 0.322
NC(C(=O)O)C(O)C(=O)O (racemic) [DL-threo-beta-hydroxyaspartic acid] | -0.112
CCOC(=O)[N-]c1c[n+](N2CCOCC2)no1 [Molsidomine] | 0.0144
N#CC(C#N)=C(N)/C(C#N)=C/c1ccc(O)cc1 [Tyrphostin AG 112] | 0.38

Structure (SMILES) | cFRET/donor change
c1cnc2cc3c(cc2n1)[C@@H]1CNC[C@H]3C1 [Varenicline tartrate] | 0.22
N[C@@H](CCCC(=O)O)C(=O)O [L-2-aminoadipic acid] | -0.139
O=C(CCCCCN1CCN(c2ccccc2-c2ccccc2)CC1)NC1CCCc2ccccc21 (centres undefined) [LP 12 hydrochloride hydrate] | 1.51
NS(=O)(=O)c1cc2c(cc1Cl)N=CNS2(=O)=O [Chlorothiazide] | 0.223
C[C@]12CC[C@@H]3c4ccc(O)cc4C[C@@H](CCCCCCCCC[S+]([O-])CCCC(F)(F)C(F)(F)F)[C@H]3[C@@H]1CC[C@@H]2O (some centres undefined) [Fulvestrant] | 0.0846
CN1[C@@H]2CC[C@H]1C[C@@H](OC(=O)C(O)c1ccccc1)C2 (mixture of isomers) [DL-Homatropine hydrobromide] | 0.0655
CS(=O)(=O)c1cccc(CNc2nc(Nc3ccc4c(c3)CCC(=O)N4)ncc2C(F)(F)F)c1 | 2
O=C1c2c(O)ccc(O)c2C(=O)c2c(NCCNCCO)ccc(NCCNCCO)c21 [Mitoxantrone] | 0.111
NC(N)=NC(=O)c1nc(Cl)c(N2CCCCCC2)nc1N [5-(N,N-hexamethylene)amiloride] | 0.351
CN1CCN(CCCN2c3ccccc3Sc3ccc(C(F)(F)F)cc32)CC1 [Trifluoperazine dihydrochloride] | 0.794
CCOc1nc2cccc(C(=O)OC(C)OC(=O)OC3CCCCC3)c2n1Cc1ccc(-c2ccccc2-c2nn[nH]n2)cc1 (centres undefined) [Candesartan cilexetil] | 0.942
COc1cc(/C=C/C(=O)N2CCC=CC2=O)cc(OC)c1OC [Piperlongumine] | -0.315
CNS(=O)(=O)CCc1ccc2[nH]cc(C3CCN(C)CC3)c2c1 [Naratriptan hydrochloride] | 0.347
N[C@@H]1[C@H]2CN(c3nc4c(cc3F)c(=O)c(C(=O)O)cn4-c3ccc(F)cc3F)C[C@@H]12 [Trovafloxacin mesylate] | 0.3
Cn1c(=O)c2[nH]c(C3CCCC3)nc2n(C)c1=O [8-Cyclopentyl-1,3-dimethylxanthine] | 0.158
NC(N)=NCc1cccc(I)c1 [m-Iodobenzylguanidine hemisulfate] | -0.0455
COC(=O)C1=C(C)NC(C)=C(C(=O)OC2CCCN(Cc3ccccc3)C2)C1c1cccc([N+](=O)[O-])c1 (centres undefined) [Benidipine hydrochloride] | 0.367
CCCc1nn(C)c2c(=O)[nH]c(-c3cc(S(=O)(=O)N4CCN(C)CC4)ccc3OCC)nc12 [Sildenafil citrate salt] | 0.123
COc1ccc2cccc(CCNC(C)=O)c2c1 [Agomelatine] | 0.0655
N#CC(=C(/N)Sc1ccccc1N)/C(C#N)=C(/N)Sc1ccccc1N | 1.14
C[N+](C)(C)CCO.[Br-] [Choline bromide] | 0.313
O=C1CCCC(=O)C1C(=O)c1ccc(C(F)(F)F)cc1[N+](=O)[O-] [Nitisinone] | 0.0147
CC(C)(C)c1cc(/C=C(\C#N)C(N)=S)cc(C(C)(C)C)c1O [Tyrphostin AG 879] | -2.01

— the supplement of paper PMC9877034
